Among the data in PubChem BioAssay AID2797 (The Scripps Research Institute Molecular Screening Center, 2010) are activation values, retold here.

Out of some 320,000 compounds screened, about 820 (0.26%) were called active.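 How the source made its calls: active means activation above the mean activation of all tested compounds plus 3 SD, per screening run (cut at about 20% in these data); inactive means the rest.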 Only a selection was taken, and actives are over-represented in it overall.

Sequence of Vasopressin V1a receptor (Homo sapiens) (P37288 whole entry, looked up): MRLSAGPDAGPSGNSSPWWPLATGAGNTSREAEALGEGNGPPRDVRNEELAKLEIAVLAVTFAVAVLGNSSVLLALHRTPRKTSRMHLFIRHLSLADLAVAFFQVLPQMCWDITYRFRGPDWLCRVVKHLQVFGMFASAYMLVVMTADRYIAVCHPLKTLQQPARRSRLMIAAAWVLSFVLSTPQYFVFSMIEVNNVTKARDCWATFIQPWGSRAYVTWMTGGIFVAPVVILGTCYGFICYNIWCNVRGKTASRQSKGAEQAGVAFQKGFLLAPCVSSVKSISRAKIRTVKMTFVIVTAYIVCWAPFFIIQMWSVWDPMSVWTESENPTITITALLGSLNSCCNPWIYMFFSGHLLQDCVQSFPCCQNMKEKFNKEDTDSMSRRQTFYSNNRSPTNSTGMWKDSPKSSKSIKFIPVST

This test has as its target Vasopressin V1a receptor (Homo sapiens) (UniProt P37288). Briefly: agonists of human V1a receptor, primary screen, counter-screen for OXTR agonist project, fluorescence, CHO-V1R cells (AID 2797).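 Further: signal is peak over basal fluorescence ratio across a 100 second FLIPR read.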 To be noted: Fluo-8 calcium fluorescence, agonist mode, at 3 µM, active compounds read high, 0% DMSO, 100% 3 nM vasopressin. A general note: A counterscreen serves to expose hits that act by an unwanted route or on another target.
For the compound `CC(C)C(=O)Nc1cccc(NC(=S)NC(=O)C(c2ccccc2)c2ccccc2)c1`, the activation was 6.96% (inactive).
Turning to `CC1CCc2[nH]c3ccc(C(=O)N(C)CC(=O)Nc4cccc(F)c4)cc3c2C1` (stereo unspecified), the activation is 0.41% (inactive).
For `CCN1CCN(c2sc(S(C)(=O)=O)nc2S(=O)(=O)c2ccc(Cl)cc2)CC1`, the activation is 0.09% (inactive).
With `Cc1cccc(NC(=S)NCCc2ccc(Cl)cc2)c1C`, the activation is 0.32% (inactive).
Turning to `O=C(CC1SC(=Nc2ccccc2F)N(CCN2CCOCC2)C1=O)Nc1ccc(F)cc1F` (stereo unspecified), the activation is -0.11% (inactive).
For `CN(c1ccccc1)c1ccc(/C=c2\s/c(=C(/C#N)C(=O)C(C)(C)C)n(Cc3ccco3)c2=O)cc1` the value was 28% (active); for `CC(c1ccco1)N(C(=O)Nc1ccccc1)C1CCCCC1` (stereo unspecified), -0.6% (inactive); for `CC(C)c1cc(NCc2ccccn2)n2c(nc3ccccc32)c1C#N`, -0.18% (inactive).
Turning to `CC1CCN(CCC(=O)Nc2ccccc2)CC1`, the activation was 0.38% (inactive).
For the compound `CCCCCCn1cc(C(=O)O)c(=O)c2cc(F)c(N3CCCCC3)cc21`, the activation is 1% (inactive).
For `CCn1c(C(C)C)n[nH]c1=S` the value was 0.69% (inactive); for `Cc1ccc(S(=O)(=O)NC2CCCCCC2)cc1C(N)=O`, 3.64% (inactive); for `COc1ccc(C23NCCN2C(=O)c2ccccc23)cc1` (stereo unspecified), -0.14% (inactive).
As to `Cn1nccc1NC(=O)CC(CC(=O)O)c1ccccc1` (stereo unspecified), the activation was -0.62% (inactive).
In the case of `CCOc1ccc(C2=CC(c3ccccc3)n3ncnc3N2)cc1` (stereo unspecified), the activation was 0.49% (inactive).
`C=CCN(C(=O)Nc1ccc2oc(C)nc2c1)c1ccccc1`: the activation is 0.19% (inactive).
On to `COc1cc(OC)c(-n2c(C)cc(C=O)c2C)cc1Cl`, for which the activation is -0.41% (inactive).
Consider `N#CC1(NC(=O)COC(=O)CCN=C2NS(=O)(=O)c3ccccc32)CCCCC1`, for which the activation is 0.74% (inactive).
For `CN(C)/C=C1/Nc2ccccc2C1=O` the value was 1.1% (inactive).
Turning to `Cc1cc(C)nc(NS(=O)(=O)c2ccc(N3C(=O)C4CCCCC4C3=O)cc2)n1` (stereo unspecified), the activation was 1.65% (inactive).
For the compound `Cc1cnc(C(=O)OCc2c(C)cc(C(C)(C)C)cc2C)cn1`, the activation was -0.09% (inactive).
With `CCN1/C(=C\c2ccc3ccccc3[n+]2CC)Sc2cc(C)ccc21`, the activation was 20.7% (active).
For the compound `Cc1ccc(C(=O)NCCNC(=O)c2cnccn2)cc1`, the activation is 0.28% (inactive).
As for `O=C(CCCN1CCc2[nH]c3ccc(F)cc3c2C1)c1ccc(F)cc1`, the activation is 23% (active).
As to `CCO[C@H]1OC(C(=O)N2CCCCCCC2)=C[C@@H](c2ccc(C(F)(F)F)cc2)[C@@H]1CCCO`, the activation was -0.98% (inactive).
For `CN(C)c1ccc(/C=C2\NC(=S)N(Cc3ccccc3)C2=O)cc1` the value was 70.8% (active); for `COc1ccc(CCC(=O)c2ccc(OC)cc2)cc1`, -0.9% (inactive); for `CCC(C(=O)Nc1ccc2c(c1)OCCO2)c1ccccc1` (stereo unspecified), 1.12% (inactive).
Consider `CCNC(=O)CC1C(=O)N(c2ccc(OC)cc2)C(=S)N1CCc1ccncc1` (stereo unspecified), for which the activation is -0.58% (inactive).
For `CCOC(=O)N1CCN(CCC(=O)Nc2ccccc2)CC1` the value was 0.3% (inactive).
With `Cc1onc(-c2ccccc2)c1C(=O)NNC(=S)NC(=O)c1ccc(F)cc1`, the activation is 21.1% (active).
For `NC(=O)c1cc(-c2cccnc2)nc2ccc(Br)cc12`, the activation was -0.49% (inactive).
In the case of `COc1ccc(/C(N)=N/OC(=O)CCCc2ccccc2)cc1`, the activation was -0.46% (inactive).
In the case of `COc1ccc(C(=O)Nc2cc(C)ccc2NC(=O)COc2ccccc2)cc1`, the activation is 0.75% (inactive).
As for `CC1(C)OC(=O)C(=CSc2ccc(C(C)(C)C)cc2)C(=O)O1`, the activation is 1% (inactive).
With `CC(C)(C)c1ccc(/C=C/C(=O)Nc2ncccn2)cc1`, the activation was -0.18% (inactive).
Then `Cn1c2ccccc2c(=O)c2c(O)cccc21`, with 0.32% (inactive); and `O=C(COc1ccc(Cl)cc1)NC(=S)Nc1ccccc1N1CCOCC1`, with 3.48% (inactive).
Turning to `Cc1cc(NC(=O)CCN2CCN(Cc3ccccc3)CC2)ccc1Br`, the activation was 26.5% (active).
As for `Cc1ccc(O)c(-c2cc(C(=O)NCc3ccccc3)[nH]n2)c1`, the activation is 0.3% (inactive).
Turning to `COC(=O)C1=C(C(=O)OC)C(c2cc([N+](=O)[O-])ccc2O)c2sc(=O)[nH]c2S1` (stereo unspecified), the activation is 0.68% (inactive).
As for `COc1cc(OC)cc(C(=O)N[C@H](C(=O)OCC(=O)NC(C)c2ccccc2)C(C)C)c1` (stereo partly specified), the activation is 68.5% (active).
Then `O=C(CN1C(=O)CCC1=O)Nc1ccc(S(=O)(=O)N2CCOCC2)cc1`, with 0.29% (inactive); and `O=C(CN1CCCCCC1)Nc1ccc(S(=O)(=O)N2CCCCC2)cc1`, with 0.94% (inactive); and `COc1cc(OC)c(-n2cc(-c3ccc(Cl)cc3)[nH]c2=O)cc1Cl`, with 38.5% (active).
Take `CCOc1ccc(Cn2nnc(C(=O)Nc3ccc(OC)cc3OC)c2N)cc1`: the activation is 12.4% (inactive).
On to `CCOP1(=O)C=C(C(C)(C)C)OC1c1ccc(F)cc1` (stereo unspecified), for which the activation is 0.37% (inactive).
Turning to `COc1cc(/C=C2/SC(=S)N(Cc3ccccc3)C2=O)cc(OC)c1O`, the activation was 15.3% (inactive).
Regarding `Cc1ccc(C(=O)NNC(=O)C(C)Oc2ccc3ccccc3c2)o1` (stereo unspecified), the activation was 0.2% (inactive).
Turning to `CCCc1ccc(C(=O)[C@@H]2[C@@H](C(C)=O)N3c4ccc(F)cc4C=C[C@@H]3[C@@]23C(=O)Nc2ccccc23)cc1`, the activation is -0.96% (inactive).
`NC(=O)c1cc2ccccc2o/c1=N/NC(=O)c1cccc(F)c1`: the activation was 1.54% (inactive).
Regarding `CCOC(=O)c1c(NC(=O)CSc2nnc(CNc3ccc(C)cc3C)o2)sc(C)c1C`, the activation is 0.01% (inactive).
`COc1ccc(F)cc1S(=O)(=O)N1CCCCC1`: the activation is 0.03% (inactive).
For `Cc1ccccc1NC(=S)NC(=O)Cc1ccc(Cl)cc1`, the activation was 26.2% (active).
Regarding `Nc1ccc2nc3c(=O)[nH]c(=S)[nH]c3nc2c1`, the activation is 33.2% (active).
Regarding `C=CCSc1nc2c(c(=O)[nH]c(=O)n2C)n1Cc1ccccc1`, the activation is 0.69% (inactive).
